According to the supplement of paper PMC10849652:
Targets with a hit are over-represented here; the source holds about 7,900 in all. About 0.6% of all pairs of compound and target were hits.

Compound: C1CCN(C1)C(=O)NC2=CC=CC(=C2)NC3=NC=C(C(=N3)NCCC4=CN=CN4)Br
Assay: log2 fold change, soluble protein after heating vs DMSO (PISA); higher = thermal stabilisation; K562 cells, 10 uM, 30 min; active = over 0.2 and 3.5 SD of the protein, either way, in both replicates (recomputed)
Method in brief: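 K562 cells at 2×10^6 cells/mL were exposed to 10 μM compound for 30 min, then aliquots were heated for 3 min across 48°C-58°C, pooled, and extracted in PBS containing 0.5% NP-40 at 4°C. The supernatant after 21,000xg for 90 min was taken as soluble protein and measured by TMTpro 16plex LC-MS/MS with channel sums equalised. Thermal stability is reported relative to control samples, with values from duplicates. Fold changes are given on a log2 scale.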

Chain of UniProt Q9BT78 (Q9BT78 whole entry, looked up): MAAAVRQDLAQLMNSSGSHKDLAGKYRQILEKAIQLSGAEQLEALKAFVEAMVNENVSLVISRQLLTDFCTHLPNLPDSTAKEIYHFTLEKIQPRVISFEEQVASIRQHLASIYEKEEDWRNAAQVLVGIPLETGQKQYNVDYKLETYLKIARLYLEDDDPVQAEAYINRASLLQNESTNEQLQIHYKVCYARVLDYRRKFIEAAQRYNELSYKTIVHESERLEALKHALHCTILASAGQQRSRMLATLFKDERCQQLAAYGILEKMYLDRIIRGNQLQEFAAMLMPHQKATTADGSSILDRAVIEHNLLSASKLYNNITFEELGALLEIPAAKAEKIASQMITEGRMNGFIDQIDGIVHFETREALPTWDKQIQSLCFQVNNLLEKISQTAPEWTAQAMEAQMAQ
Chain of UniProt P46109 (P46109 whole entry, looked up): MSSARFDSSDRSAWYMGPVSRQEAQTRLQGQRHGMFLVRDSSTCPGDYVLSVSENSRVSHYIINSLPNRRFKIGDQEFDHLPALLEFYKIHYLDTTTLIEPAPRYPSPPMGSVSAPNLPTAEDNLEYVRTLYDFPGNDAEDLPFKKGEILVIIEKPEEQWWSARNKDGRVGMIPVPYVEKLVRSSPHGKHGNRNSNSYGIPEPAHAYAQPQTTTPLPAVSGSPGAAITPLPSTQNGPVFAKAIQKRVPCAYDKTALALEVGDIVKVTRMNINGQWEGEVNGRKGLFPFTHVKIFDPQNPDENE
Chain of UniProt Q53ET0 (Q53ET0 whole entry, looked up): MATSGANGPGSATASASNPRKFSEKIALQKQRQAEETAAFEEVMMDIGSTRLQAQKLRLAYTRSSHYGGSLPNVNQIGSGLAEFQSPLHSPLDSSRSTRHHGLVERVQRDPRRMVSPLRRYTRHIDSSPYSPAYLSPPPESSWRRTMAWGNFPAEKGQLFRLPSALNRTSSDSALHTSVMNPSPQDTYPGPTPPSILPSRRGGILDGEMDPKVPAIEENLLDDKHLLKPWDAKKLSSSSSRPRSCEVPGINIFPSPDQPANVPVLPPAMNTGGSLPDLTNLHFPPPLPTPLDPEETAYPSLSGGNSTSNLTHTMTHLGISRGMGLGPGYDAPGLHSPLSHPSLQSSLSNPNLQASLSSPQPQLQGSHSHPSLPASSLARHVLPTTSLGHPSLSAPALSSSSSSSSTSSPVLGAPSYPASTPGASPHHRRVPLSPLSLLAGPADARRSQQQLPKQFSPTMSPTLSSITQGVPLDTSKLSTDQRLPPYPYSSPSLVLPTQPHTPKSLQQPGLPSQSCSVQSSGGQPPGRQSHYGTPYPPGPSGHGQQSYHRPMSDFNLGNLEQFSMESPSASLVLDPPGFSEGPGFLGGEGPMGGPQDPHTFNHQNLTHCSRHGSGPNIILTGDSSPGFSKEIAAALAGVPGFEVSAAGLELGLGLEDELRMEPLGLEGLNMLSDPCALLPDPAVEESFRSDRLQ
Chain of UniProt P27708 (P27708 whole entry, looked up): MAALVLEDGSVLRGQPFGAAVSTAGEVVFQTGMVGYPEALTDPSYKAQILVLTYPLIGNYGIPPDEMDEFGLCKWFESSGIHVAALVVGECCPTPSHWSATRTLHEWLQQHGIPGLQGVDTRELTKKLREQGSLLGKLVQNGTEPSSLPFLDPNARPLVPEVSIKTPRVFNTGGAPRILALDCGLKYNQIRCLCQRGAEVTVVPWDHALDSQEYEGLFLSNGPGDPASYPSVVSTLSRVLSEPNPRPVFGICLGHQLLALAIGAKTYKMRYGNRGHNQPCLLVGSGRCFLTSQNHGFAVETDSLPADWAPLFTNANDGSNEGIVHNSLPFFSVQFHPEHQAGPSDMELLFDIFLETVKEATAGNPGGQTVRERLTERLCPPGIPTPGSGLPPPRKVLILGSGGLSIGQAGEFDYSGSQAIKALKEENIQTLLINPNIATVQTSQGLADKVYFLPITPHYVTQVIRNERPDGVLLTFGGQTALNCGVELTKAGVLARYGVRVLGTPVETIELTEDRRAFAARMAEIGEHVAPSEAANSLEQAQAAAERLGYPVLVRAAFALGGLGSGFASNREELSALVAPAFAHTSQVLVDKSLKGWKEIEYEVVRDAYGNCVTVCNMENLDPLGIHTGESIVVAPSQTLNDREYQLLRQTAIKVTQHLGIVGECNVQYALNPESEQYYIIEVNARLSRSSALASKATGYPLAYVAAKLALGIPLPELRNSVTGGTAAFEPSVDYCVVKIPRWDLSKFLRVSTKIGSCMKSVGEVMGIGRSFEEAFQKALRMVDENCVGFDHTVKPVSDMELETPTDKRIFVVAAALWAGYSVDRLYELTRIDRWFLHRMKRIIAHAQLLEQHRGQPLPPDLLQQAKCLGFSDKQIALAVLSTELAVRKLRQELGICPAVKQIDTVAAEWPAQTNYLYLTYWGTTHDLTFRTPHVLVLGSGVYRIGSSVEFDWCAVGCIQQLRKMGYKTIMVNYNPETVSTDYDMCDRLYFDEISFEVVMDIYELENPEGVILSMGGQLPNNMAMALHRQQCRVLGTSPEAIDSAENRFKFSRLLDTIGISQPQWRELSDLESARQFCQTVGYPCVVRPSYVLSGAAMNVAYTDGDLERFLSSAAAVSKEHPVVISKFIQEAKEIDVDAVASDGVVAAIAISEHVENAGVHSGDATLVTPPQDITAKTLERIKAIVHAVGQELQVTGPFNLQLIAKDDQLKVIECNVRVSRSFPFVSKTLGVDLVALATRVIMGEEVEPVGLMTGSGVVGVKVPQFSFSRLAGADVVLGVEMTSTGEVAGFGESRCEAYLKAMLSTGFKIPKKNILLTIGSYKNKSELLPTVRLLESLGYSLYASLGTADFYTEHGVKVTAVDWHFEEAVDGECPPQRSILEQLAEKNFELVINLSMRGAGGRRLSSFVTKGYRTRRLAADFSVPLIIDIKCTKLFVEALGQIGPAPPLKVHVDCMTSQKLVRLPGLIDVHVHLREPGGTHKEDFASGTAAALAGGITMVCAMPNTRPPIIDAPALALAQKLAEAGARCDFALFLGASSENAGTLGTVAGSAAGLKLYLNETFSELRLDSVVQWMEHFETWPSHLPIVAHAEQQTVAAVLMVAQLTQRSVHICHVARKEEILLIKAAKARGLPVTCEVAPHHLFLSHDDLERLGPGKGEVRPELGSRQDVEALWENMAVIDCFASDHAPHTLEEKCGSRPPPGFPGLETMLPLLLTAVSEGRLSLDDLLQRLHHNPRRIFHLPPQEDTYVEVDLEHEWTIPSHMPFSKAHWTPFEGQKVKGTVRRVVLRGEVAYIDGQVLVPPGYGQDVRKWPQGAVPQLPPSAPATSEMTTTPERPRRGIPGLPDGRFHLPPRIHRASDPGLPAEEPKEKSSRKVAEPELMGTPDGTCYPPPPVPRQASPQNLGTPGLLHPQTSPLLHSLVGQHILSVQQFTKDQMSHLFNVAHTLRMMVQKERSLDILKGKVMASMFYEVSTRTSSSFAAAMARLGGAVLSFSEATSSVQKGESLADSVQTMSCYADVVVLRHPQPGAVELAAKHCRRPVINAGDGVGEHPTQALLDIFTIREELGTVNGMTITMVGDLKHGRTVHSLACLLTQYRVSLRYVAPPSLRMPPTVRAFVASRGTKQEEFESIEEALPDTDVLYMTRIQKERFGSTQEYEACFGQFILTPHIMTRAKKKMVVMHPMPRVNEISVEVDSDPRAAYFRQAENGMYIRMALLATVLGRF
Chain of UniProt Q8NHZ8 (Q8NHZ8 whole entry, looked up): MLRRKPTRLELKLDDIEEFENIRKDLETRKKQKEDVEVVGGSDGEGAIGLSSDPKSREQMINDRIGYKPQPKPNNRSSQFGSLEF
Chain of UniProt P08962 (P08962 whole entry, looked up): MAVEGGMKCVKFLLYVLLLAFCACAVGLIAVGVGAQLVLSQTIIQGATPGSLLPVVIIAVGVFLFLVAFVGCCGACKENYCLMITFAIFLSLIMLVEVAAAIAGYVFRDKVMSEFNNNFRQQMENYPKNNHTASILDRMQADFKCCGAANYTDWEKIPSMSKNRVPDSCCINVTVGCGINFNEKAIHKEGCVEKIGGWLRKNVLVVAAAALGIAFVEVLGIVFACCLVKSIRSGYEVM
Chain of UniProt Q5JTJ3 (Q5JTJ3 whole entry, looked up): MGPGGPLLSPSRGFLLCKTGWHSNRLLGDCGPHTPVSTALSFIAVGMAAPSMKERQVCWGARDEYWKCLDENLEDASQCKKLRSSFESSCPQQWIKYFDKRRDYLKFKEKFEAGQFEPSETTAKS
Chain of UniProt Q01459 (Q01459 whole entry, looked up): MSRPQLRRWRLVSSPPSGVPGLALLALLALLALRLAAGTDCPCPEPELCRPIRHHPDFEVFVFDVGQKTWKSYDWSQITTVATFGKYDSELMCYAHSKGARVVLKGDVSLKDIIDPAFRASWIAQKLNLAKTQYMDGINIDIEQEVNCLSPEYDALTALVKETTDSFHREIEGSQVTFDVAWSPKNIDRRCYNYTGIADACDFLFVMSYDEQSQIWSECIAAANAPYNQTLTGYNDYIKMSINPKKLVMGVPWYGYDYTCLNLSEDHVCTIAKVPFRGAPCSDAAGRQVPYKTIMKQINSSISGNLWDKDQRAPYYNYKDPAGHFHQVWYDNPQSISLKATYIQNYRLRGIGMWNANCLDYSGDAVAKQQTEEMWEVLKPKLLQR
Chain of UniProt Q13901 (Q13901 whole entry, looked up): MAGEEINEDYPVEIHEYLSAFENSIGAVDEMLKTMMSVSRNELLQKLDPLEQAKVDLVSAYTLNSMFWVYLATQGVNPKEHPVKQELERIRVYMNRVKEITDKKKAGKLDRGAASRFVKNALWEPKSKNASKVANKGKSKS
Chain of UniProt Q16740 (Q16740 whole entry, looked up): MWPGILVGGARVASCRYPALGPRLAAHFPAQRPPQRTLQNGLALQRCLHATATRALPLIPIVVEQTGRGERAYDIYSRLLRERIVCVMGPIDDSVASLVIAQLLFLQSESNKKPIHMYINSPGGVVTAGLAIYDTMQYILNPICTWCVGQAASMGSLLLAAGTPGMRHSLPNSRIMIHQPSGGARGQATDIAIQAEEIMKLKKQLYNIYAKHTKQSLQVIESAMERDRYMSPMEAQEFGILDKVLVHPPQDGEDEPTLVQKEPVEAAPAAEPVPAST

log2 fold change, inactive:
CDC26 (UniProt Q8NHZ8) -0.137
CRTC2 (UniProt Q53ET0) -0.233
C1D (UniProt Q13901) -0.019
COA6 isoform 2 (UniProt Q5JTJ3) 0.047
CRKL (UniProt P46109) 0.017
CPT1A (UniProt P50416) -0.055
CCAR2 isoform 2 (UniProt Q8N163) 0.001
CIR1 (UniProt Q86X95) -0.008
CTBS (UniProt Q01459) -0.083
CLUH, A0A494C0R8 0.07
CAD (UniProt P27708) 0.013
CLPP (UniProt Q16740) -0.028
CD63 (UniProt P08962) 0.004
COPS4 (UniProt Q9BT78) -0.009
